Data on 38 compounds can be found in PubChem BioAssay (NCATS).

Each structure is given as a SMILES string. Records with an inconclusive call do not appear. A call without a number means that no potency is given here. Values without a mark were called inactive. The source made the active and inactive calls. The call rests on the fitted dose curve.

A short description of one test: Primary qHTS for inhibitors of SARS-S pseudo-typed particle cell entry (AID 1479145). Further: nearly all actives have a fitted effect of over 45% in size. Further: potency means the concentration at half of the fitted maximal effect. The following applies: SARS-S pseudotyped particle cell entry, luciferase reporter; series mostly up to 57.1 µM; activity change, negative = inhibition: at the top concentration. Background: qHTS replaces the single test concentration by a dilution series.
Consider `COCCCOc1ccnc(CS(=O)c2nc3ccccc3[nH]2)c1C` (stereo unspecified), for which the call was inactive.
As for `CC(C)NCC(O)c1ccc(NS(C)(=O)=O)cc1` (stereo unspecified), the “activity change, negative = inhibition” value was -0.809%.
Still for that read-out and setting: the same measure for `CN[C@@H]1[C@H](O)[C@H](NC)[C@H]2O[C@@]3(O)C(=O)C[C@@H](C)O[C@H]3O[C@@H]2[C@H]1O`: -14.1%.
Consider `COc1cccc(OC)c1C(=O)N[C@@H]1C(=O)N2[C@@H]1SC(C)(C)[C@@H]2C(=O)O`, for which the “activity change, negative = inhibition” value was 1.82%.
On the same count and under the same terms, the same measure for `O=C(Oc1ccccc1)c1ccccc1O`: -16.7%.
In the case of `CCC(Cc1c(I)cc(I)c(N)c1I)C(=O)O` (stereo unspecified), the compound was classed as inactive.
As to `CCCN1CCCC[C@H]1C(=O)Nc1c(C)cccc1C`, the “activity change, negative = inhibition” value was -25.8%.
`NS(=O)(=O)c1cc(C(=O)NN2C[C@H]3[C@H]4CCC(C4)[C@H]3C2)ccc1Cl`: the compound was classed as inactive.
Still for that read-out and setting: the same measure for `CCCCCCCC/C=C/C(=O)O`: “inactive”; for `COc1cc2c(Nc3ccc(Br)cc3F)ncnc2cc1OCC1CCN(C)CC1`: “inactive”; for `Cc1cc2cc3c(C)cc(=O)oc3c(C)c2o1`: “inactive”.
On to `CCOC(=O)C1=C(C)NC(C)=C(C(=O)OC)C1c1cccc([N+](=O)[O-])c1` (stereo unspecified), for which the “activity change, negative = inhibition” value is -25.8%.
Consider `Oc1ccc(OCc2ccccc2)cc1`, for which the “activity change, negative = inhibition” value was -3.04%.
On to `Nc1ccn([C@@H]2CS[C@H](CO)O2)c(=O)n1`, for which the “activity change, negative = inhibition” value was -31.4% [at 114 µM].
The same measure, in the same setting: the same measure for `CC(=O)CC(c1ccc([N+](=O)[O-])cc1)c1c(O)c2ccccc2oc1=O` (stereo unspecified): -7.99%; for `CC(=O)OCC[N+](C)(C)C`: -6.05%.
For `CN[C@@H]1CCc2[nH]c3ccc(C(N)=O)cc3c2C1`, the compound was called inactive.
`NC(=O)NC(=O)Cc1ccccc1`: the “activity change, negative = inhibition” value is 1.01%.
Still for that read-out and setting: the same measure for `Cc1oc(=O)oc1COC(=O)[C@@H]1N2C(=O)[C@@H](NC(=O)[C@H](N)c3ccccc3)[C@H]2SC1(C)C`: -17.2%.
On to `NC(=O)c1cnccn1`, for which the outcome was inactive.
On the same count and under the same terms, the same measure for `Nc1c(I)cc(I)c(C(=O)N(CCC(=O)O)c2ccccc2)c1I`: “inactive”.
For `CCCC(=O)O[C@]1(C(=O)CO)CC[C@H]2[C@@H]3CCC4=CC(=O)CC[C@]4(C)[C@H]3[C@@H](O)C[C@@]21C`, the “activity change, negative = inhibition” value was -20.1%.
As to `COc1ccc2cc1Oc1cc3c(cc1OC)CC[N+](C)(C)[C@H]3Cc1ccc(cc1)Oc1c(OC)c(OC)cc3c1[C@@H](C2)[N+](C)(C)CC3`, the result was inactive.
As to `CN1C(C(=O)Nc2ccccn2)=C(O)c2ccccc2S1(=O)=O`, the “activity change, negative = inhibition” value was -34%.
Turning to `NCCNCCNCCNCCN`, the outcome is “inactive [at 11.4 µM]”.
`CCOC(=O)/C=C(C)/C=C/C=C(C)/C=C/c1c(C)cc(OC)c(C)c1C`: the “activity change, negative = inhibition” value was 4.14%.
As to `O=C(O)CCCCCCCC(=O)O`, the compound was called inactive.
Consider `CC(C)(C)NCC(O)COc1ccccc1OCC1CCCO1` (stereo unspecified), for which the “activity change, negative = inhibition” value is -25.8%.
On the same count and under the same terms, the same measure for `COc1cnc(NS(=O)(=O)c2ccc(N)cc2)nc1`: -6.65%.
Still for that read-out and setting: the same measure for `NCCNCCNCCN`: -13%; for `C[N+](C)(C)CCOC(N)=O`: -16%.
On to `C[C@]12CCC(=O)C=C1CC[C@@H]1[C@@H]2[C@@H](O)C[C@@]2(C)[C@H]1CC[C@]2(O)C(=O)COC(=O)CCC(=O)O`, for which the result was inactive.
The same measure, in the same setting: the same measure for `CCC1(C)CC(=O)NC1=O` (stereo unspecified): “inactive”.
Turning to `CCCCCCCCCCCCCCCCOP(=O)([O-])OCC[N+](C)(C)C`, the Potency is 14.1 µM (active).
For `O=c1cc[nH]c(=O)[nH]1`, the “activity change, negative = inhibition” value is -23.8%.
On the same count and under the same terms, the same measure for `CC(=O)CC/C=C(\C)CC/C=C(\C)CC/C=C(\C)CCC=C(C)C`: -2.96%.
On to `CC(C(=O)O)c1ccc2c(c1)[nH]c1ccc(Cl)cc12` (stereo unspecified), for which the compound was classed as inactive.
For the compound `CCCCCCCCCCCCOCCO`, the “activity change, negative = inhibition” value was -24%.

Another test is described as follows: Primary qHTS for Huh7 cytotoxicity: counterscreen for inhibitors of MERS-S pseudotyped particle cell entry (AID 1479147). The following applies: cell viability read-out; series mostly up to 57.1 µM; activity change, negative = cytotoxicity: at the top concentration.
`COCCCOc1ccnc(CS(=O)c2nc3ccccc3[nH]2)c1C` (stereo unspecified): the “activity change, negative = cytotoxicity” value was -7.98%.
`CC(C)NCC(O)c1ccc(NS(C)(=O)=O)cc1` (stereo unspecified): the outcome was inactive.
On to `CN[C@@H]1[C@H](O)[C@H](NC)[C@H]2O[C@@]3(O)C(=O)C[C@@H](C)O[C@H]3O[C@@H]2[C@H]1O`, for which the outcome was inactive.
For `COc1cccc(OC)c1C(=O)N[C@@H]1C(=O)N2[C@@H]1SC(C)(C)[C@@H]2C(=O)O`, the “activity change, negative = cytotoxicity” value is 0.29%.
Turning to `O=C(Oc1ccccc1)c1ccccc1O`, the result was inactive.
Still for that read-out and setting: the same measure for `CCC(Cc1c(I)cc(I)c(N)c1I)C(=O)O` (stereo unspecified): “inactive”; for `CCCN1CCCC[C@H]1C(=O)Nc1c(C)cccc1C`: “inactive”.
The same measure, in the same setting: the same measure for `NS(=O)(=O)c1cc(C(=O)NN2C[C@H]3[C@H]4CCC(C4)[C@H]3C2)ccc1Cl`: “inactive”; for `CCCCCCCC/C=C/C(=O)O`: “inactive”.
Turning to `COc1cc2c(Nc3ccc(Br)cc3F)ncnc2cc1OCC1CCN(C)CC1`, the “activity change, negative = cytotoxicity” value is 3.22%.
In the case of `Cc1cc2cc3c(C)cc(=O)oc3c(C)c2o1`, the outcome was inactive.
Same read-out and setting: the same measure for `CCOC(=O)C1=C(C)NC(C)=C(C(=O)OC)C1c1cccc([N+](=O)[O-])c1` (stereo unspecified): “inactive”.
Same read-out and setting: the same measure for `Oc1ccc(OCc2ccccc2)cc1`: “inactive”; for `Nc1ccn([C@@H]2CS[C@H](CO)O2)c(=O)n1`: “inactive [at 114 µM]”.
Turning to `CC(=O)CC(c1ccc([N+](=O)[O-])cc1)c1c(O)c2ccccc2oc1=O` (stereo unspecified), the “activity change, negative = cytotoxicity” value was 1.75%.
Consider `CC(=O)OCC[N+](C)(C)C`, for which the result was inactive.
On the same count and under the same terms, the same measure for `CN[C@@H]1CCc2[nH]c3ccc(C(N)=O)cc3c2C1`: “inactive”; for `NC(=O)NC(=O)Cc1ccccc1`: “inactive”; for `Cc1oc(=O)oc1COC(=O)[C@@H]1N2C(=O)[C@@H](NC(=O)[C@H](N)c3ccccc3)[C@H]2SC1(C)C`: “inactive”.
Still for that read-out and setting: the same measure for `NC(=O)c1cnccn1`: “inactive”; for `Nc1c(I)cc(I)c(C(=O)N(CCC(=O)O)c2ccccc2)c1I`: “inactive”.
Still for that read-out and setting: the same measure for `CCCC(=O)O[C@]1(C(=O)CO)CC[C@H]2[C@@H]3CCC4=CC(=O)CC[C@]4(C)[C@H]3[C@@H](O)C[C@@]21C`: “inactive”; for `COc1ccc2cc1Oc1cc3c(cc1OC)CC[N+](C)(C)[C@H]3Cc1ccc(cc1)Oc1c(OC)c(OC)cc3c1[C@@H](C2)[N+](C)(C)CC3`: “inactive”.
In the case of `CN1C(C(=O)Nc2ccccn2)=C(O)c2ccccc2S1(=O)=O`, the “activity change, negative = cytotoxicity” value was 0.953%.
As for `NCCNCCNCCNCCN`, the outcome was “inactive [at 11.4 µM]”.
Still for that read-out and setting: the same measure for `CCOC(=O)/C=C(C)/C=C/C=C(C)/C=C/c1c(C)cc(OC)c(C)c1C`: “inactive”.
The same measure, in the same setting: the same measure for `O=C(O)CCCCCCCC(=O)O`: “inactive”.
For `CC(C)(C)NCC(O)COc1ccccc1OCC1CCCO1` (stereo unspecified), the “activity change, negative = cytotoxicity” value is -3.5%.
Consider `COc1cnc(NS(=O)(=O)c2ccc(N)cc2)nc1`, for which the result was inactive.
The same measure, in the same setting: the same measure for `NCCNCCNCCN`: “inactive”; for `C[N+](C)(C)CCOC(N)=O`: “inactive”.
Regarding `C[C@]12CCC(=O)C=C1CC[C@@H]1[C@@H]2[C@@H](O)C[C@@]2(C)[C@H]1CC[C@]2(O)C(=O)COC(=O)CCC(=O)O`, the outcome was inactive.
Take `CCC1(C)CC(=O)NC1=O` (stereo unspecified): the “activity change, negative = cytotoxicity” value is 3.59%.
Still for that read-out and setting: the same measure for `CCCCCCCCCCCCCCCCOP(=O)([O-])OCC[N+](C)(C)C`: 0.0173%; for `O=c1cc[nH]c(=O)[nH]1`: 0.601%.
For `CC(=O)CC/C=C(\C)CC/C=C(\C)CC/C=C(\C)CCC=C(C)C`, the result was inactive.
Same read-out and setting: the same measure for `CC(C(=O)O)c1ccc2c(c1)[nH]c1ccc(Cl)cc12` (stereo unspecified): “inactive”.
The same measure, in the same setting: the same measure for `CCCCCCCCCCCCOCCO`: “inactive”.
